Assay in all cases: DAPPL (digital affinity profiling via proximity ligation, sequencing); 10 mM Tris-HCl pH 7.5, 50 mM NaCl, 1 mM DTT, 4% glycerol, room temperature, 30 min; GST-TFs on glutathione beads, 16-mer random dsDNA library, 0.1% formaldehyde crosslink after washing; high values mean tight binding
Details in all cases: protein: recombinant; tags: N-terminal GST; dsDNA, one strand shown

The target in one test is T1, ELK1 (Homo sapiens, UniProt P19419 1-428).
T1 sequence: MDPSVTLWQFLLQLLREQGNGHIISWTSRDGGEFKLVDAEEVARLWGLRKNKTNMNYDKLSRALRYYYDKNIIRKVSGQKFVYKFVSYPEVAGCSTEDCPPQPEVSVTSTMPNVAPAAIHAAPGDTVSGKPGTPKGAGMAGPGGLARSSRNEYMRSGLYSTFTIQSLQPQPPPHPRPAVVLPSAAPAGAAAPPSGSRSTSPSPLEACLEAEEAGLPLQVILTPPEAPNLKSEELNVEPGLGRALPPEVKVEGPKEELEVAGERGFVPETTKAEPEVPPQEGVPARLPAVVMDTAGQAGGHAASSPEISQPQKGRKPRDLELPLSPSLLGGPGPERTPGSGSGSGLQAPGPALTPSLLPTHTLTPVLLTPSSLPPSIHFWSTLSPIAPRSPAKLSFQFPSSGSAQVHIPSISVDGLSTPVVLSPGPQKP
In outline:
(§1)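 GST fusions of human transcription factors were expressed in yeast and captured with glutathione beads. Once given DNA barcodes and pooled alongside a tag-only sample, they were incubated for 30 min at room temperature with 200 nmole of a random double-stranded 16-mer DNA library in Tris/NaCl/DTT/glycerol buffer, then washed, crosslinked (0.1% formaldehyde), proximity-ligated, PCR-amplified and sequenced on an Illumina NextSeq500. The binding signal of each hexamer is its read frequency for a factor divided by its frequency for the tag-only sample.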

The next test deals with T2, ERG (Homo sapiens, UniProt P11308 1-479).
T2 sequence: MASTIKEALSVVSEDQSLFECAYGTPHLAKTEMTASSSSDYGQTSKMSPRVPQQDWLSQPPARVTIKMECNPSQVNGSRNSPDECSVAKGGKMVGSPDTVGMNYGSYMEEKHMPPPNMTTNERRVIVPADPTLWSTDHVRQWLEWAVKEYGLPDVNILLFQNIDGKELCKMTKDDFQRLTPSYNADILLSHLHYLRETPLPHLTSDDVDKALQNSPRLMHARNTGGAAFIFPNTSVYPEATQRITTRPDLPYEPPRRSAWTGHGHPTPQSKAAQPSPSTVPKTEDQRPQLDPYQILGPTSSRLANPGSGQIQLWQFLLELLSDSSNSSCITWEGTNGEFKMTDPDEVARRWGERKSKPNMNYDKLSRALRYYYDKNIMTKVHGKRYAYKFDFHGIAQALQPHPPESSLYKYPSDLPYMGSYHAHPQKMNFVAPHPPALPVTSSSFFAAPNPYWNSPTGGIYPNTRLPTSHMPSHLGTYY
In outline:
as §1

A further test deals with ELF1 (Homo sapiens, UniProt P32519 1-619). In short, it runs like this:
as §1

The target in a further test is T3, EHF (Homo sapiens, UniProt Q9NZC4 1-300).
T3 sequence: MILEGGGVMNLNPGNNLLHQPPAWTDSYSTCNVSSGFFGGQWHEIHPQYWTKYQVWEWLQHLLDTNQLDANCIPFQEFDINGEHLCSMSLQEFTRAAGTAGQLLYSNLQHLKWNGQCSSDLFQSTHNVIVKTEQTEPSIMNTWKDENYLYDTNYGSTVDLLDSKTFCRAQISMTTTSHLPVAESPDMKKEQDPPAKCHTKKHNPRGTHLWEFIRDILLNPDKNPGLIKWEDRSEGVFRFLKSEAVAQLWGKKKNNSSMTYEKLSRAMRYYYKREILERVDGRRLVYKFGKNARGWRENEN
In outline:
as §1

In another test the target is SPIB (Homo sapiens, UniProt Q01892 1-262). In short, it runs like this:
as §1

Another test has as its target ETV5 (Homo sapiens, UniProt P41161 1-510). In short, it runs like this:
as §1

The next test concerns the target ELF4 (Homo sapiens, UniProt Q99607 1-663). In outline: as §1
In another test the target is T4, ELK4 (Homo sapiens, UniProt P28324-2 1-405).
T4 sequence: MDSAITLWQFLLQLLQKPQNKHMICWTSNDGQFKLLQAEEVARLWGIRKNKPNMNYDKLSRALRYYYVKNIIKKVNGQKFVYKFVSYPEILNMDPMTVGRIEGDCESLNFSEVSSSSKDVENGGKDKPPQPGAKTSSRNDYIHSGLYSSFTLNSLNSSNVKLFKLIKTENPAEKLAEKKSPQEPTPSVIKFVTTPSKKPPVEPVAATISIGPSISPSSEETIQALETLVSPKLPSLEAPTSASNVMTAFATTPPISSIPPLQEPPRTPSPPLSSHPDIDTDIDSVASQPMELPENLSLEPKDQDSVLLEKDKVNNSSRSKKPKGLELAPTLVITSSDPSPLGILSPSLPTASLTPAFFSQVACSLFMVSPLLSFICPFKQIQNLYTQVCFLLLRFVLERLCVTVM
In short, it runs like this:
as §1

For another test, the target named is T5, ETV2 (Homo sapiens, UniProt O00321 1-342).
T5 sequence: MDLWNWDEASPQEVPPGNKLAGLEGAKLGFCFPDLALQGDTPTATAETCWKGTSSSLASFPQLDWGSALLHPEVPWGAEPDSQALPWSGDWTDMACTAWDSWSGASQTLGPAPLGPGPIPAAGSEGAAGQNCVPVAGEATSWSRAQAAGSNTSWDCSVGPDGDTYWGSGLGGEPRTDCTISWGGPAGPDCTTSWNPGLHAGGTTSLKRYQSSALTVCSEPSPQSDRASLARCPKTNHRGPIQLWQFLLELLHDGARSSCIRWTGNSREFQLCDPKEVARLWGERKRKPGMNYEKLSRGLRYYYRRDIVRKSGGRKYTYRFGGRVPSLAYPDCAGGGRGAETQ
In short, it runs like this:
as §1

For a further test, the target named is ETV1 (Homo sapiens, UniProt P50549 1-477). In short, it runs like this: as §1
The next test concerns the target T6, ERF (Homo sapiens, UniProt P50548 1-548).
T6 sequence: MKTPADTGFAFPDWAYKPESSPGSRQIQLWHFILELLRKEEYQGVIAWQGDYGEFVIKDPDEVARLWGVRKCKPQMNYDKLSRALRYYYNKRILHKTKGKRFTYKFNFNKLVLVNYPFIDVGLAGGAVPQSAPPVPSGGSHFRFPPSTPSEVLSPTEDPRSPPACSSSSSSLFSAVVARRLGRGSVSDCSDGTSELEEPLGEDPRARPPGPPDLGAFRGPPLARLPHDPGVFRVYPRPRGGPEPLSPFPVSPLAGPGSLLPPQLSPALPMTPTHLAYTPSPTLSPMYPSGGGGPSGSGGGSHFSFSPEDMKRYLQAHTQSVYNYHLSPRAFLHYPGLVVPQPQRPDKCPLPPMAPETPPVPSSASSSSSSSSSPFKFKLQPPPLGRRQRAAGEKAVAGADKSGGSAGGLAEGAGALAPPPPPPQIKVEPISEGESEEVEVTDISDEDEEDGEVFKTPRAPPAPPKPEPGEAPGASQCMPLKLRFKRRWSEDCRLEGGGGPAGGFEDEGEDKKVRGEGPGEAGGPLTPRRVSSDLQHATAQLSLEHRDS
In short, it runs like this: as §1

The next test concerns the target T7, ETV3L (Homo sapiens, UniProt Q6ZN32 1-361).
T7 sequence: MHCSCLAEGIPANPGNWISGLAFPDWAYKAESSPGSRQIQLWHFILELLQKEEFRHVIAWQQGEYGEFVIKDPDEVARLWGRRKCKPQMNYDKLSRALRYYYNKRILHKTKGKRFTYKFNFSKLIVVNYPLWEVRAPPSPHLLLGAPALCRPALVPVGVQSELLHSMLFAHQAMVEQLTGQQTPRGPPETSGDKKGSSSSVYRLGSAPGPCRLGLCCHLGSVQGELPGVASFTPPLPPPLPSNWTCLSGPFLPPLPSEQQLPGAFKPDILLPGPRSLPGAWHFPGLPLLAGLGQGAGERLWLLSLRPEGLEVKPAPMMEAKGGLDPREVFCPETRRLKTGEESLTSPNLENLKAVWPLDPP
In short, it runs like this:
as §1

Another test concerns the target T8, ETS2 (Homo sapiens, UniProt P15036 1-469).
T8 sequence: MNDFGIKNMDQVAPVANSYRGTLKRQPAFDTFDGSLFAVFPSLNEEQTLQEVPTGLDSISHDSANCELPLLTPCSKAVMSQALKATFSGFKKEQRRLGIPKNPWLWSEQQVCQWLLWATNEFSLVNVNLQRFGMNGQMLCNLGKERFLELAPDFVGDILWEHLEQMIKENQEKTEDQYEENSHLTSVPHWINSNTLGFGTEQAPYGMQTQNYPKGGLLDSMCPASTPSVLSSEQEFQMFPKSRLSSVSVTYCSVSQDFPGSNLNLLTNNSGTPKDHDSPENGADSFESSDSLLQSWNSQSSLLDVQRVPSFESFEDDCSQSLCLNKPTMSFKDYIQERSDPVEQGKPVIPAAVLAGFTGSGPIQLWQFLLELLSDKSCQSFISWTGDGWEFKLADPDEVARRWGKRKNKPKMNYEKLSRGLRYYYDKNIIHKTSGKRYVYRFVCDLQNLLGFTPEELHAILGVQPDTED
In short, it runs like this:
as §1

Another test concerns the target T9, SPDEF (Homo sapiens, UniProt O95238 1-335).
T9 sequence: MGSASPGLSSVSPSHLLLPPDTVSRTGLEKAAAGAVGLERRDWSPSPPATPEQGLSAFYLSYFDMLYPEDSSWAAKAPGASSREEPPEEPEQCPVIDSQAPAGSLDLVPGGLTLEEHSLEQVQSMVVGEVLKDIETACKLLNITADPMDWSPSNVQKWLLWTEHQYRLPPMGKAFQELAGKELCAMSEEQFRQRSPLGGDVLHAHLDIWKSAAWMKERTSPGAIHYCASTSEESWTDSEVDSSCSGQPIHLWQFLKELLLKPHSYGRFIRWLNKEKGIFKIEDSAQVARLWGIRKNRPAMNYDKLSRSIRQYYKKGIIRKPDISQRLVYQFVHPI
In outline: as §1

In the next test the target is T10, ETV7 (Homo sapiens, UniProt Q9Y603 1-341).
T10 sequence: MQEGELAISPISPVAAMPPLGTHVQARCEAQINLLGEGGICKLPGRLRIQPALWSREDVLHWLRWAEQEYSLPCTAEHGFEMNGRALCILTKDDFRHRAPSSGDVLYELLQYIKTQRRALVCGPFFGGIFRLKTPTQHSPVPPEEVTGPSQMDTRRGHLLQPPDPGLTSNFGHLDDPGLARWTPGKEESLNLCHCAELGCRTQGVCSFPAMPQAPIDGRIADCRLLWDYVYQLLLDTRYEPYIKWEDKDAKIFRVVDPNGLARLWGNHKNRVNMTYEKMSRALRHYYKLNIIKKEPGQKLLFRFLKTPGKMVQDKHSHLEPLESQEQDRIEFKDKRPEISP
In outline: as §1

For the next test, the target named is T11, ETV3 (Homo sapiens, UniProt P41162-2 1-143).
T11 sequence: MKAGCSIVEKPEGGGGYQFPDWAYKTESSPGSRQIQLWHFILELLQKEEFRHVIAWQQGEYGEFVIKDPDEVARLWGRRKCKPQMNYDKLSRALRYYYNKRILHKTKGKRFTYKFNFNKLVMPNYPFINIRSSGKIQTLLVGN
In outline:
as §1

A further test deals with ETV6 (Homo sapiens, UniProt P41212 1-452). In short, it runs like this: as §1

Our source for the binding signal values is PMC7862700, “An all-to-all approach to the identification of sequence-specific readers for epigenetic DNA modifications on cytosine”.

Chain of ETV1 (P50549 whole entry): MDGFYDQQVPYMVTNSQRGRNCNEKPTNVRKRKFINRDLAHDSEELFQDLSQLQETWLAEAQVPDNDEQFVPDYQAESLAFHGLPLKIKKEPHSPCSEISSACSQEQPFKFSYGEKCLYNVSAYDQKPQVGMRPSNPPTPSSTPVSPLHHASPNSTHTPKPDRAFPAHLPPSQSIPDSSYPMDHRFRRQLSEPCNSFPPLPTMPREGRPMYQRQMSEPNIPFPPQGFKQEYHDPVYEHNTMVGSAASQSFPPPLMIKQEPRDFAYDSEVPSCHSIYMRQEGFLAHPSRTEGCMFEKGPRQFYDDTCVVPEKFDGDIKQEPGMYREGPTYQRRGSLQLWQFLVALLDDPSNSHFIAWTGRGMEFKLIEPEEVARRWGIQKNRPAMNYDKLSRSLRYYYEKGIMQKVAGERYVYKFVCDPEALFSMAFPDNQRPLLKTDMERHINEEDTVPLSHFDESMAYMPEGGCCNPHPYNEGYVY
Chain of ETV6 (P41212 whole entry): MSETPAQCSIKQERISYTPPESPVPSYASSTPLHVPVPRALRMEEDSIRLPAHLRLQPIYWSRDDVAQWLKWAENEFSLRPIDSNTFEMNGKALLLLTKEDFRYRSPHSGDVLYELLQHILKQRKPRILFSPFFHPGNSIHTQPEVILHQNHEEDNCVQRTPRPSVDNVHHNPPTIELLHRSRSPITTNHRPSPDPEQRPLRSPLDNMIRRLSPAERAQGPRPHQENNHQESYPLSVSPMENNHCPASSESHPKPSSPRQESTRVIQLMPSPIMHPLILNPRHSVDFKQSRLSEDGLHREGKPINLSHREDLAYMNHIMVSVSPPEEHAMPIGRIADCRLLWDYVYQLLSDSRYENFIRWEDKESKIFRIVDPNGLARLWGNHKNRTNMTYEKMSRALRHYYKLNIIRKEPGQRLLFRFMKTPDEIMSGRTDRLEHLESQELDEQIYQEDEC
Chain of ELF4 (Q99607 whole entry): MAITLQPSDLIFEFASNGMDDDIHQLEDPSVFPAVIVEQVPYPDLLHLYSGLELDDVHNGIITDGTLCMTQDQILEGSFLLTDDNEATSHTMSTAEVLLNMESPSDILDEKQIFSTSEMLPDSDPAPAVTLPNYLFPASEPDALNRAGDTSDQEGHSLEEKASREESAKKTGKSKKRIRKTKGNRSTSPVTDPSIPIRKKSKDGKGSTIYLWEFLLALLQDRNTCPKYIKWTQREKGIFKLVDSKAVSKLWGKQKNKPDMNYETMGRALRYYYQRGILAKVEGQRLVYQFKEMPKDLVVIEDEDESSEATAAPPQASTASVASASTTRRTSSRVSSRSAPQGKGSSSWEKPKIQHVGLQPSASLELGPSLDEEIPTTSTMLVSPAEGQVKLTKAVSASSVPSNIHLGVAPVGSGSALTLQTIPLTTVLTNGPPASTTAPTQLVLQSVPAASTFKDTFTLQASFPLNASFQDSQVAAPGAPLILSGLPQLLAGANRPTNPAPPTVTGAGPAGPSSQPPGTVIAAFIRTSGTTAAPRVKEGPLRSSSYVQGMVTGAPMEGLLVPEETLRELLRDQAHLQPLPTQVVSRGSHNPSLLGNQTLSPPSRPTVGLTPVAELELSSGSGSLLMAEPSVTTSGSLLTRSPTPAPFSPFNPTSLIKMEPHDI
Chain of SPIB (Q01892 whole entry): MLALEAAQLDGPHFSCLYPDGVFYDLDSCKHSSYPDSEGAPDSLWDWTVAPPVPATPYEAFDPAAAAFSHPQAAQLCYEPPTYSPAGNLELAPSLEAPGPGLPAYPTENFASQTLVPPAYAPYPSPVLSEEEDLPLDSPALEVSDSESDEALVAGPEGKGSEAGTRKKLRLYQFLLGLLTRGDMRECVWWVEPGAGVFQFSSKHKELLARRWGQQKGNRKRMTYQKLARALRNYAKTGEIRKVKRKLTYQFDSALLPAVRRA
Chain of ETV5 (P41161 whole entry): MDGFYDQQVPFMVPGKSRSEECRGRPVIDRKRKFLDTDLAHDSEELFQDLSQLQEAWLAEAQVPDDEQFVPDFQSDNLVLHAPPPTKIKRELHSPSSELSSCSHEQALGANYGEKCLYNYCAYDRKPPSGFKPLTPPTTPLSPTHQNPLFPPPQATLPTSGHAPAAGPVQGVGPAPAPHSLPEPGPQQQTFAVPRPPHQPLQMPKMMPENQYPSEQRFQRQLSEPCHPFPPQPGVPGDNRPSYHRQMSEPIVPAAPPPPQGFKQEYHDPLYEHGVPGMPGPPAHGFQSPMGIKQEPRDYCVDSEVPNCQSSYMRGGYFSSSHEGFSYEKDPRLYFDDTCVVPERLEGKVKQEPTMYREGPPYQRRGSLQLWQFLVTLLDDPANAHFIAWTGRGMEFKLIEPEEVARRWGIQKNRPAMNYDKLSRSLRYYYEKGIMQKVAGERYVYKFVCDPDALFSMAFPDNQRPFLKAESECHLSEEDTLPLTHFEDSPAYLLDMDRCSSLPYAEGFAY
Chain of ELF1 (P32519 whole entry): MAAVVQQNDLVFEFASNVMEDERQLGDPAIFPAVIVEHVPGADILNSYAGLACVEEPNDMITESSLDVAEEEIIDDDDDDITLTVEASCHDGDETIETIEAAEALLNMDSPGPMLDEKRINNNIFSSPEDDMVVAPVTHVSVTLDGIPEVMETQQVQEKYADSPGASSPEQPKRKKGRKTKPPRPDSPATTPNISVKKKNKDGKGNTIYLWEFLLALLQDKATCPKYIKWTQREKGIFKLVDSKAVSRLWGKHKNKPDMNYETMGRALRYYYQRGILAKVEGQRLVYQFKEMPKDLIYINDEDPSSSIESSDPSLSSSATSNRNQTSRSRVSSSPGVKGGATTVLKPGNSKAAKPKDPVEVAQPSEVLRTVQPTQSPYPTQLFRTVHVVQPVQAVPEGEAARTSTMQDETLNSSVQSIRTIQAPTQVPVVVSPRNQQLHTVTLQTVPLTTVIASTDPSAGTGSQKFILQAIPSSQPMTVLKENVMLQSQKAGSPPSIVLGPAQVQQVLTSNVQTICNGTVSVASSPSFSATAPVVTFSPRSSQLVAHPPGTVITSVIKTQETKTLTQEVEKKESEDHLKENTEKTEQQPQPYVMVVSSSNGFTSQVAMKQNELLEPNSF

Consider CATGTT, for which the binding signal with ELK1 is 1.07 fold enrichment (6-mer frequency, TF over GST control); in the test with ERG, 1.04 fold enrichment (6-mer frequency, TF over GST control); with ELF1 it was 1.06 fold enrichment (6-mer frequency, TF over GST control); with EHF it was 1.03 fold enrichment (6-mer frequency, TF over GST control); with SPIB, 1.03 fold enrichment (6-mer frequency, TF over GST control); with ETV5, 1.03 fold enrichment (6-mer frequency, TF over GST control). In addition, the binding signal with ELF4 was 1.05 fold enrichment (6-mer frequency, TF over GST control); with ELK4, 1.1 fold enrichment (6-mer frequency, TF over GST control); with ETV2 it was 1.11 fold enrichment (6-mer frequency, TF over GST control); in the test with ETV1, 1.15 fold enrichment (6-mer frequency, TF over GST control); in the test with ERF, 1.05 fold enrichment (6-mer frequency, TF over GST control); with ETV3L it was 1.06 fold enrichment (6-mer frequency, TF over GST control). Moreover, the binding signal is 1.01 fold enrichment (6-mer frequency, TF over GST control) in the test with ETS2; 1.02 fold enrichment (6-mer frequency, TF over GST control) in the test with SPDEF; 1.1 fold enrichment (6-mer frequency, TF over GST control) with ETV7; 1.12 fold enrichment (6-mer frequency, TF over GST control) in the test with ETV3; 1.1 fold enrichment (6-mer frequency, TF over GST control) with ETV6.
